Key:
Experiment in all cases: DAPPL (digital affinity profiling via proximity ligation, sequencing); 10 mM Tris-HCl pH 7.5, 50 mM NaCl, 1 mM DTT, 4% glycerol, room temperature, 30 min; GST-TFs on glutathione beads, 16-mer random dsDNA library, 0.1% formaldehyde crosslink after washing; high values mean tight binding
Details in all cases: protein: recombinant; tags: N-terminal GST; dsDNA, one strand shown
ERF = target: T1, ERF (Homo sapiens, UniProt P50548 1-548)
T1 sequence: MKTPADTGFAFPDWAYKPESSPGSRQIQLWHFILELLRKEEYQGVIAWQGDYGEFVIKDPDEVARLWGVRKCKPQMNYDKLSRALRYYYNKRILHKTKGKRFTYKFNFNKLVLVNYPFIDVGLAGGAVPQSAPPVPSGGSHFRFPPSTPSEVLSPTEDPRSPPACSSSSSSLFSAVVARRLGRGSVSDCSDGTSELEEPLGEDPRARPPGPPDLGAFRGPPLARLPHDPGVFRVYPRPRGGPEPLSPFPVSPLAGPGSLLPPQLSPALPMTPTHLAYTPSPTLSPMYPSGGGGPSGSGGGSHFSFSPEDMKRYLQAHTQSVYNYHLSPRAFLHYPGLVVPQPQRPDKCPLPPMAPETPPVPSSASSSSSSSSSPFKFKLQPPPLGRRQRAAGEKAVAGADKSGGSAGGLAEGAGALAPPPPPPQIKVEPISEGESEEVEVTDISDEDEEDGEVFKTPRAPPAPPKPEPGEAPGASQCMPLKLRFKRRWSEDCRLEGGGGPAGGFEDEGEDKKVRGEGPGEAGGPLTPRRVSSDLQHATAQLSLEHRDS
In short: (§1)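 Binding signal is given per hexamer as its read frequency for a factor divided by its frequency in the tag-only sample. GST-fused human transcription factors were expressed in yeast, captured on glutathione beads, barcoded with DNA and pooled with that sample, then incubated with 200 nmole of a 16-mer random double-stranded DNA library in Tris/NaCl/DTT/glycerol buffer for 30 min at room temperature. The pools were then washed, crosslinked, proximity-ligated, amplified by PCR and sequenced on an Illumina NextSeq500.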

ETV3L = target: T2, ETV3L (Homo sapiens, UniProt Q6ZN32 1-361)
T2 sequence: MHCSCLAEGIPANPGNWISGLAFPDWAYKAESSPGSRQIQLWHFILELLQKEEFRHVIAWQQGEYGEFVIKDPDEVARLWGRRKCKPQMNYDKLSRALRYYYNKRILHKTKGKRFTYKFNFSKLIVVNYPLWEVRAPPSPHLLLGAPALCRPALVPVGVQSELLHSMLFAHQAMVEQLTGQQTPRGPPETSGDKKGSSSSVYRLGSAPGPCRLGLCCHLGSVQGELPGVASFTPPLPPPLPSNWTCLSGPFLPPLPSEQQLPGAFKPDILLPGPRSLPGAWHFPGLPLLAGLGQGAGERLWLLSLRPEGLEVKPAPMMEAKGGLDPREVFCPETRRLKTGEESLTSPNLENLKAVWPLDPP
In short: as §1

ETS2 = target: T3, ETS2 (Homo sapiens, UniProt P15036 1-469)
T3 sequence: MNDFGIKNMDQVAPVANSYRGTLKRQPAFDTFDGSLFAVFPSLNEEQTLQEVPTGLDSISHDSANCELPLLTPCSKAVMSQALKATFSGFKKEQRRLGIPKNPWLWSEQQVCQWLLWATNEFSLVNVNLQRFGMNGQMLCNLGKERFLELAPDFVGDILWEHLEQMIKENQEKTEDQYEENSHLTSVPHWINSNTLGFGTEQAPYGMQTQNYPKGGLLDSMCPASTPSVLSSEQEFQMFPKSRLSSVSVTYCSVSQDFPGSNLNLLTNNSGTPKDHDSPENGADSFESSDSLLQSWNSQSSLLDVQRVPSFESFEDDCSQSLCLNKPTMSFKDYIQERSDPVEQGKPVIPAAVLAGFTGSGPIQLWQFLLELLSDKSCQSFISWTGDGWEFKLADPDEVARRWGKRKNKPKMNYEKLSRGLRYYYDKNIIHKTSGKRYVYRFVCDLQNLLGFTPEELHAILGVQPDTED
In short: as §1

SPDEF = target: T4, SPDEF (Homo sapiens, UniProt O95238 1-335)
T4 sequence: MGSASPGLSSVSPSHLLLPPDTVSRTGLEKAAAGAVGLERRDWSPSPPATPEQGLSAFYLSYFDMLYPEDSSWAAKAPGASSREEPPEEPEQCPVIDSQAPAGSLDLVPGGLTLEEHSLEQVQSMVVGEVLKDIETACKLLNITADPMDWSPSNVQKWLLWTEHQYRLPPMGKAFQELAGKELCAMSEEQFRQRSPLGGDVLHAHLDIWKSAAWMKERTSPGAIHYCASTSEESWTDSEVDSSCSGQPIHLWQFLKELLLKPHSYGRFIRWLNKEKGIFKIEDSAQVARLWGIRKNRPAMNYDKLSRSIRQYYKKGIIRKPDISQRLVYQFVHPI
In short: as §1

ETV7 = target: T5, ETV7 (Homo sapiens, UniProt Q9Y603 1-341)
T5 sequence: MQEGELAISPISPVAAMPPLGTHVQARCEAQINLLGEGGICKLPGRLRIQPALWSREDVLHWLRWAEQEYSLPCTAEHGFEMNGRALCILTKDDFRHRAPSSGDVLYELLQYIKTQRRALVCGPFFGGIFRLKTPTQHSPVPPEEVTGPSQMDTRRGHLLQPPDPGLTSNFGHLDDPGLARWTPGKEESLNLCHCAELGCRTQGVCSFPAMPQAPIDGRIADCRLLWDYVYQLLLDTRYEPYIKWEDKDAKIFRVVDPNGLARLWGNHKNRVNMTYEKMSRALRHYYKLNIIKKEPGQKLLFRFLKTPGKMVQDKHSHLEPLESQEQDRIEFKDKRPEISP
In short: as §1

ELF5 = target: T6, ELF5 (Homo sapiens, UniProt Q9UKW6-2 1-255)
T6 sequence: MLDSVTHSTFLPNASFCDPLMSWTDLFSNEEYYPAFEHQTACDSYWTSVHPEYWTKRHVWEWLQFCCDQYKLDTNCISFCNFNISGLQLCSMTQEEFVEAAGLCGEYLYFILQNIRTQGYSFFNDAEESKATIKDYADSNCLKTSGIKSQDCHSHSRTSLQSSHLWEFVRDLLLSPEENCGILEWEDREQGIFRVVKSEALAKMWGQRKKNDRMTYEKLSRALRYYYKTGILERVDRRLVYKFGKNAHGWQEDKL
In short: as §1

ETV3 = target: T7, ETV3 (Homo sapiens, UniProt P41162-2 1-143)
T7 sequence: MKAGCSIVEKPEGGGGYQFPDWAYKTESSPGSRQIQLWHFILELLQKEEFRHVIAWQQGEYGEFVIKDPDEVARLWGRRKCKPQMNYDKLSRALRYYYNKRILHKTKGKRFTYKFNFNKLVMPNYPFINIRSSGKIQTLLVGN
In short: as §1

ETV6 = ETV6 (Homo sapiens, UniProt P41212 1-452)
ETV6, sequence (P41212 whole entry): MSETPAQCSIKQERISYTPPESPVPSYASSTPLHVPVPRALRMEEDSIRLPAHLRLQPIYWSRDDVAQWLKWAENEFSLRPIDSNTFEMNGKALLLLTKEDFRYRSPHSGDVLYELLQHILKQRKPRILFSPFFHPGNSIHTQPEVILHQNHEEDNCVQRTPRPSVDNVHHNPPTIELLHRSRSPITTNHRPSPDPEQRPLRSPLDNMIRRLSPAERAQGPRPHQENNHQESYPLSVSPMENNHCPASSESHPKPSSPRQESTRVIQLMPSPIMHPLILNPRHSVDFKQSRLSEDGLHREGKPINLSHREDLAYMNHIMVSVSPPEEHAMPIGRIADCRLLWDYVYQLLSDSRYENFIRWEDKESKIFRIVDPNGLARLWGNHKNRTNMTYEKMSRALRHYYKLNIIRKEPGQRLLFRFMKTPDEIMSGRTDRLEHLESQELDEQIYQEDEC
In short: as §1

| Sequence | binding signal (ERF) | binding signal (ETV3L) | binding signal (ETS2) | binding signal (SPDEF) | binding signal (ETV7) | binding signal (ELF5) | binding signal (ETV3) | binding signal (ETV6) |
| --- | --- | --- | --- | --- | --- | --- | --- | --- |
| CTTCAG | 1.27 fold enrichment (6-mer frequency, TF over GST control) | 1.26 fold enrichment (6-mer frequency, TF over GST control) | 1.33 fold enrichment (6-mer frequency, TF over GST control) | 1.34 fold enrichment (6-mer frequency, TF over GST control) | 1.29 fold enrichment (6-mer frequency, TF over GST control) | 1.35 fold enrichment (6-mer frequency, TF over GST control) | 1.17 fold enrichment (6-mer frequency, TF over GST control) | 1.37 fold enrichment (6-mer frequency, TF over GST control) |
| CTTCTT | 1.53 fold enrichment (6-mer frequency, TF over GST control) | 1.59 fold enrichment (6-mer frequency, TF over GST control) | 1.35 fold enrichment (6-mer frequency, TF over GST control) | 1.54 fold enrichment (6-mer frequency, TF over GST control) | 1.44 fold enrichment (6-mer frequency, TF over GST control) | 1.65 fold enrichment (6-mer frequency, TF over GST control) | 1.6 fold enrichment (6-mer frequency, TF over GST control) | 1.64 fold enrichment (6-mer frequency, TF over GST control) |
| CTCATG | 1.18 fold enrichment (6-mer frequency, TF over GST control) | 1.22 fold enrichment (6-mer frequency, TF over GST control) | 1.21 fold enrichment (6-mer frequency, TF over GST control) | 1.18 fold enrichment (6-mer frequency, TF over GST control) | 1.18 fold enrichment (6-mer frequency, TF over GST control) | 1.19 fold enrichment (6-mer frequency, TF over GST control) | 1.22 fold enrichment (6-mer frequency, TF over GST control) | 1.17 fold enrichment (6-mer frequency, TF over GST control) |
| TTGGTT | 1.43 fold enrichment (6-mer frequency, TF over GST control) | 1.45 fold enrichment (6-mer frequency, TF over GST control) | 1.48 fold enrichment (6-mer frequency, TF over GST control) | 1.45 fold enrichment (6-mer frequency, TF over GST control) | 1.52 fold enrichment (6-mer frequency, TF over GST control) | 1.37 fold enrichment (6-mer frequency, TF over GST control) | 1.36 fold enrichment (6-mer frequency, TF over GST control) | 1.44 fold enrichment (6-mer frequency, TF over GST control) |
